One sequence from publication PMC7862700, “An all-to-all approach to the identification of sequence-specific readers for epigenetic DNA modifications on cytosine” can be followed below.

Assay in all cases: DAPPL (digital affinity profiling via proximity ligation, sequencing); 10 mM Tris-HCl pH 7.5, 50 mM NaCl, 1 mM DTT, 4% glycerol, room temperature, 30 min; GST-TFs on glutathione beads, 16-mer random dsDNA library, 0.1% formaldehyde crosslink after washing; high values mean tight binding
One assay has as its target T1, FEV (Homo sapiens, UniProt Q99581 1-238).
T1 sequence: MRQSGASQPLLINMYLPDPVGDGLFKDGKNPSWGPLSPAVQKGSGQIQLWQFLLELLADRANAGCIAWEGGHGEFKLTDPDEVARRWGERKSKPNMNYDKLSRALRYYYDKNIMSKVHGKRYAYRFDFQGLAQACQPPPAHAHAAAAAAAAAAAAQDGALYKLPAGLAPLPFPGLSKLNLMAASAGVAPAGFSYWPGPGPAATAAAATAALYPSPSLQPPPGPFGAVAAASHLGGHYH
As to conditions: protein: recombinant; tags: N-terminal GST; dsDNA, one strand shown. An outline of the steps:
(§1)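 GST fusions of human transcription factors were expressed in yeast and captured with glutathione beads. Once given DNA barcodes and pooled alongside a tag-only sample, they were incubated for 30 min at room temperature with 200 nmole of a random double-stranded 16-mer DNA library in Tris/NaCl/DTT/glycerol buffer, then washed, crosslinked (0.1% formaldehyde), proximity-ligated, PCR-amplified and sequenced on an Illumina NextSeq500. The binding signal of each hexamer is its read frequency for a factor divided by its frequency for the tag-only sample.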

The target in the next assay is ETV5 (Homo sapiens, UniProt P41161 1-510). Particulars: protein: recombinant; tags: N-terminal GST; dsDNA, one strand shown. An outline of the steps: as §1
The next assay concerns the target HSF1 (Homo sapiens, UniProt Q00613 1-529). As to conditions: protein: recombinant; tags: N-terminal GST; chain copies: 3; dsDNA, one strand shown. An outline of the steps:
as §1

Another assay has as its target T2, SPIC (Homo sapiens, UniProt Q8N5J4 1-248).
T2 sequence: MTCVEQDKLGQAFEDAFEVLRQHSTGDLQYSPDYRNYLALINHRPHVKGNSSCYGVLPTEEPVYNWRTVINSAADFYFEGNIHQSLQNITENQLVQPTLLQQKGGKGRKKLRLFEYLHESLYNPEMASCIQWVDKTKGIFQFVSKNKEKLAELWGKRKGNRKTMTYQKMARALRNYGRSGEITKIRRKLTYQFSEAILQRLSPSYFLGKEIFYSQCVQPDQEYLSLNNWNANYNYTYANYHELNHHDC
As to conditions: protein: recombinant; tags: N-terminal GST; dsDNA, one strand shown. An outline of the steps:
as §1

The target in the next assay is ELF4 (Homo sapiens, UniProt Q99607 1-663). As to conditions: protein: recombinant; tags: N-terminal GST; dsDNA, one strand shown. An outline of the steps: as §1
The next assay addresses T3, ELK4 (Homo sapiens, UniProt P28324-2 1-405).
T3 sequence: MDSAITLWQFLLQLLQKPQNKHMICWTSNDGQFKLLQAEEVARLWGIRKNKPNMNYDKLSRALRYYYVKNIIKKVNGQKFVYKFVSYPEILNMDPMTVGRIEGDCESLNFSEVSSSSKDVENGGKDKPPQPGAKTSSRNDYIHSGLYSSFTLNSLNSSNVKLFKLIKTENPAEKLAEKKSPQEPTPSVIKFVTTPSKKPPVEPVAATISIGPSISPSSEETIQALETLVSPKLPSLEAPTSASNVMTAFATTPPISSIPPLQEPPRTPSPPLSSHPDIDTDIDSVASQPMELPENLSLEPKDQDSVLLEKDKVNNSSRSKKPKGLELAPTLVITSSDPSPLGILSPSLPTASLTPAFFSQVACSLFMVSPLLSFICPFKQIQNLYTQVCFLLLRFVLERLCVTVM
As to conditions: protein: recombinant; tags: N-terminal GST; dsDNA, one strand shown. An outline of the steps: as §1

The next assay addresses T4, ETV2 (Homo sapiens, UniProt O00321 1-342).
T4 sequence: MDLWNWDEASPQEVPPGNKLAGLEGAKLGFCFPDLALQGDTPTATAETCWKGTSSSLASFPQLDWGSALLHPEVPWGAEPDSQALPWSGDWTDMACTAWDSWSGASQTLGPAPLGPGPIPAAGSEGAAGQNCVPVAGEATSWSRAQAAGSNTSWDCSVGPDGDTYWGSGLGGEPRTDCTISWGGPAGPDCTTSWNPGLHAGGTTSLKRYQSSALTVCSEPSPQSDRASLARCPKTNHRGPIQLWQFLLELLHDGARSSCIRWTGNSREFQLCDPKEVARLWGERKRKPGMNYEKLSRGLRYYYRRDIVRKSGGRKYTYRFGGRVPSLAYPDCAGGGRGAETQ
As to conditions: protein: recombinant; tags: N-terminal GST; dsDNA, one strand shown. An outline of the steps:
as §1

A further assay concerns the target T5, ELF3 (Homo sapiens, UniProt P78545 1-371).
T5 sequence: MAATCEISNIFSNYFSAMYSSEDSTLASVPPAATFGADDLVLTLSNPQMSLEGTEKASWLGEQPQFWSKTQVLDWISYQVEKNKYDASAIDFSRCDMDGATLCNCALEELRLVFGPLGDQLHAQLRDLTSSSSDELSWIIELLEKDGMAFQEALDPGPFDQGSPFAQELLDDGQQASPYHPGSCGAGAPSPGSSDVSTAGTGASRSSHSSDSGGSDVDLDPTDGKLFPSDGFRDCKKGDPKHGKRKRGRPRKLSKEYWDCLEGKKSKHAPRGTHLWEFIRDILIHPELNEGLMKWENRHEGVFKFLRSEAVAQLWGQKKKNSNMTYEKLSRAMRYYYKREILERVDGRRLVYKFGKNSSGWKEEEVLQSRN
As to conditions: protein: recombinant; tags: N-terminal GST; dsDNA, one strand shown. An outline of the steps: as §1

The next assay addresses CRX (Homo sapiens, UniProt O43186 1-299). As to conditions: protein: recombinant; tags: N-terminal GST; dsDNA, one strand shown. An outline of the steps: as §1
In another assay the target is ETV1 (Homo sapiens, UniProt P50549 1-477). As to conditions: protein: recombinant; tags: N-terminal GST; dsDNA, one strand shown. An outline of the steps:
as §1

The target in another assay is T6, ERF (Homo sapiens, UniProt P50548 1-548).
T6 sequence: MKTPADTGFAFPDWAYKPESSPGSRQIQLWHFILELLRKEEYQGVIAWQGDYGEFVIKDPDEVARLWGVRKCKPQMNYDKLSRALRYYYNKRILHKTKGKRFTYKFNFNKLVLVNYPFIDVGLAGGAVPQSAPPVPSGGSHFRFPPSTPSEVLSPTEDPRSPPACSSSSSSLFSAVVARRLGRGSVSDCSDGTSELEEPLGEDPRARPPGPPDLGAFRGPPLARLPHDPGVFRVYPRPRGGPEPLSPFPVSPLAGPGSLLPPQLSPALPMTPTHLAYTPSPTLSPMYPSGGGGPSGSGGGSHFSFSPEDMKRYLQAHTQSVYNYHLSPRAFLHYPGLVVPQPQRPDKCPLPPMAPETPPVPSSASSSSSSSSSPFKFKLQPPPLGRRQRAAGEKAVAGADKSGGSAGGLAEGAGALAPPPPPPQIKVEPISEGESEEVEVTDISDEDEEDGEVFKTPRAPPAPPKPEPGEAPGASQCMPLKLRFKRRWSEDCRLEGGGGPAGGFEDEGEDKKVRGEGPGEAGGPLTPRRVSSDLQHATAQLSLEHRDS
As to conditions: protein: recombinant; tags: N-terminal GST; dsDNA, one strand shown. An outline of the steps:
as §1

The target in a further assay is T7, ETV3L (Homo sapiens, UniProt Q6ZN32 1-361).
T7 sequence: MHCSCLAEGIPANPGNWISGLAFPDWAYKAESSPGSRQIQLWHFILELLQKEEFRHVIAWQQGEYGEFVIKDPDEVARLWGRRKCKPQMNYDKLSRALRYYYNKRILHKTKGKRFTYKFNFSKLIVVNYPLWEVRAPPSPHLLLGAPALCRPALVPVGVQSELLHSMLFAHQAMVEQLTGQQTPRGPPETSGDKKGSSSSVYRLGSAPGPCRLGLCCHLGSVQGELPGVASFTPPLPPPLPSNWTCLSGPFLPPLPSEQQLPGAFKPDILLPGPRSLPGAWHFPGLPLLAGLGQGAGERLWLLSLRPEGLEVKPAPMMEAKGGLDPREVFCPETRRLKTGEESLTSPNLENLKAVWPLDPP
As to conditions: protein: recombinant; tags: N-terminal GST; dsDNA, one strand shown. An outline of the steps: as §1

Another assay concerns the target T8, ETS2 (Homo sapiens, UniProt P15036 1-469).
T8 sequence: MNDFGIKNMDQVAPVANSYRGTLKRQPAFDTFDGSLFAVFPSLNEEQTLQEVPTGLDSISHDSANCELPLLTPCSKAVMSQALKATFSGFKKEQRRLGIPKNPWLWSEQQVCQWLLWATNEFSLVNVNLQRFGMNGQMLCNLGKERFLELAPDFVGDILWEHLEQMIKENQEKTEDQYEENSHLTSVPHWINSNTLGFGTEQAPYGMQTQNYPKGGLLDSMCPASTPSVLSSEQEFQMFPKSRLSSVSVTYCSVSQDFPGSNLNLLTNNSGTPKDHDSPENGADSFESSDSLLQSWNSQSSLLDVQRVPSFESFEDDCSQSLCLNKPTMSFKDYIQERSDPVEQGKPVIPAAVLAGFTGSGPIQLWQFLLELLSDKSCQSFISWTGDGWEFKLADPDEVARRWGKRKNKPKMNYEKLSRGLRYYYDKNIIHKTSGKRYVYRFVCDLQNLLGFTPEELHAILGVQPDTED
As to conditions: protein: recombinant; tags: N-terminal GST; dsDNA, one strand shown. An outline of the steps: as §1

The target in a further assay is T9, SPDEF (Homo sapiens, UniProt O95238 1-335).
T9 sequence: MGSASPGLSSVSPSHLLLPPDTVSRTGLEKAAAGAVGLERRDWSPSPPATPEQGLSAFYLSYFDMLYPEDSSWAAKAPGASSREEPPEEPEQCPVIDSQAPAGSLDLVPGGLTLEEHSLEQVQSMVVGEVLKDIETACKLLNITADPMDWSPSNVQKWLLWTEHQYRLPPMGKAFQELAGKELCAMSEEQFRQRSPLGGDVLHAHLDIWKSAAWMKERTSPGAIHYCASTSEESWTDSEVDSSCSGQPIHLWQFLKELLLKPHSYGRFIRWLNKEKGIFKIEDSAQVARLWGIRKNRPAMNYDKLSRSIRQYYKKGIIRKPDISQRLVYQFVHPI
Particulars: protein: recombinant; tags: N-terminal GST; dsDNA, one strand shown. An outline of the steps:
as §1

The target in a further assay is T10, ETV7 (Homo sapiens, UniProt Q9Y603 1-341).
T10 sequence: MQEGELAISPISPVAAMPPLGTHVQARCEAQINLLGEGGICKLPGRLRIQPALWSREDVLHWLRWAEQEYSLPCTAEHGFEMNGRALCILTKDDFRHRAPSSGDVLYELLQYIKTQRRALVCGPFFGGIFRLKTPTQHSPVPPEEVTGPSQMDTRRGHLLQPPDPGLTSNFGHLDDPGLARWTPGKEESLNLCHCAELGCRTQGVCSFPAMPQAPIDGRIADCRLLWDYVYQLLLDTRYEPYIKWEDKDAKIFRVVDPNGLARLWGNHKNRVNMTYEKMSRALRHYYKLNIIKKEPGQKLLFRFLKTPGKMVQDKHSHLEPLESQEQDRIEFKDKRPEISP
As to conditions: protein: recombinant; tags: N-terminal GST; dsDNA, one strand shown. An outline of the steps:
as §1

The target in another assay is T11, ELF5 (Homo sapiens, UniProt Q9UKW6-2 1-255).
T11 sequence: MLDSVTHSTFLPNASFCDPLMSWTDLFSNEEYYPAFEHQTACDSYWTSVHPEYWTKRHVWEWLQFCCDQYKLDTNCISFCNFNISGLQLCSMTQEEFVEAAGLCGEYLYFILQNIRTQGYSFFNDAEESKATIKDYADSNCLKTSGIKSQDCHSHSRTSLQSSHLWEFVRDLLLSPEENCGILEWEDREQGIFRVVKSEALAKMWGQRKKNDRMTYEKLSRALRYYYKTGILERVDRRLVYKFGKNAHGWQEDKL
As to conditions: protein: recombinant; tags: N-terminal GST; dsDNA, one strand shown. An outline of the steps:
as §1

The next assay has as its target T12, ETV3 (Homo sapiens, UniProt P41162-2 1-143).
T12 sequence: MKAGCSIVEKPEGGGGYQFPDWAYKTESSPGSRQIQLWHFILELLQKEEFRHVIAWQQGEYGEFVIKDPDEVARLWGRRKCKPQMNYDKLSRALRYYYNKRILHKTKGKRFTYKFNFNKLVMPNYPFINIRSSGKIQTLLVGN
Particulars: protein: recombinant; tags: N-terminal GST; dsDNA, one strand shown. An outline of the steps: as §1

A further assay has as its target ETV6 (Homo sapiens, UniProt P41212 1-452). As to conditions: protein: recombinant; tags: N-terminal GST; dsDNA, one strand shown. An outline of the steps: as §1

ETV1, sequence (P50549 whole entry): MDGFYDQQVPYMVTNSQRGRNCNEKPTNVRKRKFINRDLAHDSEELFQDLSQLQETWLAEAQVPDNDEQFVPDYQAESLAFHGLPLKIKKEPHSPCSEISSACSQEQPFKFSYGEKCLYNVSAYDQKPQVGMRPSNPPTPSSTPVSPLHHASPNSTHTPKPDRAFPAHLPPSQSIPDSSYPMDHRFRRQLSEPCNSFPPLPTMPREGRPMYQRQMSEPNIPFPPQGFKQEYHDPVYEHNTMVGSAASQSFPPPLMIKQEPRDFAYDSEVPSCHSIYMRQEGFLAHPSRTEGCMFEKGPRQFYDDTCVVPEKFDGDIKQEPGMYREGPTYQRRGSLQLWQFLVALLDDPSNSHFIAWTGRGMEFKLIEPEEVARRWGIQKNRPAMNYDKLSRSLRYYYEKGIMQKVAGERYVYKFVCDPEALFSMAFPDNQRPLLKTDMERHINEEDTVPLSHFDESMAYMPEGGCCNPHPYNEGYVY
CRX, sequence (O43186 whole entry): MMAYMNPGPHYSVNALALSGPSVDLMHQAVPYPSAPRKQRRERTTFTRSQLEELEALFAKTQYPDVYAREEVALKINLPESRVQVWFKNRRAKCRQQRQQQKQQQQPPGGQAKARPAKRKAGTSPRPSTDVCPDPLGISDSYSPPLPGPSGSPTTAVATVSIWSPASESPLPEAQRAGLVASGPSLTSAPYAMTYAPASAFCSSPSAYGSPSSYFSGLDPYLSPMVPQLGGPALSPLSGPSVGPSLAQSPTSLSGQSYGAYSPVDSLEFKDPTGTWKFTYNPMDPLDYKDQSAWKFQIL
ETV5, sequence (P41161 whole entry): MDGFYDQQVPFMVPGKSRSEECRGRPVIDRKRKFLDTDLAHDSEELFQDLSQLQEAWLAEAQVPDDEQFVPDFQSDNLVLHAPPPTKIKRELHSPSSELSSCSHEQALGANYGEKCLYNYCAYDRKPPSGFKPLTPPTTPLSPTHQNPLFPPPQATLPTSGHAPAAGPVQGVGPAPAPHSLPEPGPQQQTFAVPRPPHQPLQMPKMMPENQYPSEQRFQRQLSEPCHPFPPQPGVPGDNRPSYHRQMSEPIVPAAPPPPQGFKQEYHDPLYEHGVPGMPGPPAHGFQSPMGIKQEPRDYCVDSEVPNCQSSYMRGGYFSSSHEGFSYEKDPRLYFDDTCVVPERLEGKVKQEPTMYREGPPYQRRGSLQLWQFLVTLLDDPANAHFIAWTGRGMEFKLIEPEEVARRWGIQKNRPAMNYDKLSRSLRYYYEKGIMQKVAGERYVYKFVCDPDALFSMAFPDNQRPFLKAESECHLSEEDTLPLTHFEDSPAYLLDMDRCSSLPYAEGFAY
ETV6, sequence (P41212 whole entry): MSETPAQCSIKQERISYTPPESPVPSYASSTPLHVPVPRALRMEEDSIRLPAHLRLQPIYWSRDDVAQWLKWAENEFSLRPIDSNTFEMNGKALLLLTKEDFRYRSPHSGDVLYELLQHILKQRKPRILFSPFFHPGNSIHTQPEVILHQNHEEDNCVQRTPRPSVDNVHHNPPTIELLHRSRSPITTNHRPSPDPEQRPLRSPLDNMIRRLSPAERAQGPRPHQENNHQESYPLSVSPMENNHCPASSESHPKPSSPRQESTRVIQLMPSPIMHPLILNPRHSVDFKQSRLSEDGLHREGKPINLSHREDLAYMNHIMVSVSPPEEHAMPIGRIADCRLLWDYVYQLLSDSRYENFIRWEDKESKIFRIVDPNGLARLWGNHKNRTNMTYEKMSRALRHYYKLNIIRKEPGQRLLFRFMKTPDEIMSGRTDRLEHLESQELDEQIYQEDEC
HSF1, sequence (Q00613 whole entry): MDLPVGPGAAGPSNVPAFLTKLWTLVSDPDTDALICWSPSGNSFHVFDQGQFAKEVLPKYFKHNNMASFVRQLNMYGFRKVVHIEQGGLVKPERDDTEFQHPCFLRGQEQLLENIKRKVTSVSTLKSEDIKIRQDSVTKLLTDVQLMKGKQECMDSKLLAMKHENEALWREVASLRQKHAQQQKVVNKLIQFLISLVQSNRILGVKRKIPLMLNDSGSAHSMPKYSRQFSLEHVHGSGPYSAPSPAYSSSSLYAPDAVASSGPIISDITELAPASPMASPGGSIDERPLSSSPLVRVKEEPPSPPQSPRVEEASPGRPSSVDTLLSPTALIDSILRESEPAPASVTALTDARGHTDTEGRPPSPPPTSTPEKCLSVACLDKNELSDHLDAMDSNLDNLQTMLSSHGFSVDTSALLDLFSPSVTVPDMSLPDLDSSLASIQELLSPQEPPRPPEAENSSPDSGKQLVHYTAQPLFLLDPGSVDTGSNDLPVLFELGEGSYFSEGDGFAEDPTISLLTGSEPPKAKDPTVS
ELF4, sequence (Q99607 whole entry): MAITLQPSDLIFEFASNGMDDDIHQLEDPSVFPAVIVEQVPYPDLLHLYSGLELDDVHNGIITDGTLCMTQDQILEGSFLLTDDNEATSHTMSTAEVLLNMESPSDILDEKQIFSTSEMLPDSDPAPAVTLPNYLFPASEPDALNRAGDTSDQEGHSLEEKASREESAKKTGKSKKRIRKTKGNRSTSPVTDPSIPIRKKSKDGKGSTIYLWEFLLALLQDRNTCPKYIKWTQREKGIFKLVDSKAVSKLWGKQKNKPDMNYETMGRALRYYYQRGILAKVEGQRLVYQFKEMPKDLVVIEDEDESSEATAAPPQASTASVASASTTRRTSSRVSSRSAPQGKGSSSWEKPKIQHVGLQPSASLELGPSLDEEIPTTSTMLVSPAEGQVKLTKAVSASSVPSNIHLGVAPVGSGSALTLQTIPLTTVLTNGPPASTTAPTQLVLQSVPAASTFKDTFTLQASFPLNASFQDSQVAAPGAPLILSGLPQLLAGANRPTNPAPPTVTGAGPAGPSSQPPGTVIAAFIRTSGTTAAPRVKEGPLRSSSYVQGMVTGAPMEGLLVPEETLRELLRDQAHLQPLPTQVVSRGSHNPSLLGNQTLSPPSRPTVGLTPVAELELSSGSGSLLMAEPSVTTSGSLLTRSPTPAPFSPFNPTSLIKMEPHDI

Consider TATCCG, for which the binding signal is 4.84 fold enrichment (6-mer frequency, TF over GST control) with FEV; 2.85 fold enrichment (6-mer frequency, TF over GST control) with ETV5; 1.54 fold enrichment (6-mer frequency, TF over GST control) with HSF1; 2.38 fold enrichment (6-mer frequency, TF over GST control) with SPIC; 2.2 fold enrichment (6-mer frequency, TF over GST control) with ELF4; 2.29 fold enrichment (6-mer frequency, TF over GST control) in the assay with ELK4. In addition, the binding signal was 2.68 fold enrichment (6-mer frequency, TF over GST control) with ETV2; 2.33 fold enrichment (6-mer frequency, TF over GST control) in the assay with ELF3; 1.95 fold enrichment (6-mer frequency, TF over GST control) with CRX; 2.72 fold enrichment (6-mer frequency, TF over GST control) in the assay with ETV1; 2.52 fold enrichment (6-mer frequency, TF over GST control) with ERF; 2.45 fold enrichment (6-mer frequency, TF over GST control) with ETV3L. The binding signal with ETS2 was 2.55 fold enrichment (6-mer frequency, TF over GST control); with SPDEF it was 3.8 fold enrichment (6-mer frequency, TF over GST control); in the assay with ETV7 it was 2.1 fold enrichment (6-mer frequency, TF over GST control); with ELF5, 3.31 fold enrichment (6-mer frequency, TF over GST control); with ETV3, 2.57 fold enrichment (6-mer frequency, TF over GST control); with ETV6, 2.38 fold enrichment (6-mer frequency, TF over GST control).
